Env fusion inh – inhibitors of HIV-1 Env-driven cell-cell fusion, primary screen, HeLa-JRFL effector, CEM21 target cells, luciferase | inhibition, % at 12.3 µM | hit rate 1.1% among 360,000;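 active = mean replicate inhibition score of at least 50 and every replicate individually at or above 50; inconclusive = only one of the two criteria met; inactive = mean below 50 and not all replicates reaching 50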;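 note: 0% = plate neutral controls and 100% = maraviroc near 300 nM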
GalR3 antag – GalR3 antagonists in HEK293 cells, primary screen, cell-based, fluorescence readout; Galanin receptor type 3 (Homo sapiens), O60755; HEK293 GalR3-CNG cAMP membrane potential fluorescence; galR3 body fused to GalR1 C-terminus; hit rate 0.44% among 360,000; inhibition, % at 3 µM;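 active = inhibition above the screen-wide average plus 3 SD, cut at about 13% in these data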;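 note: forskolin and galanin both at EC90 stimulate the cells; cAMP rise reported by CNG channel membrane potential dye signal; 0% = forskolin plus galanin with DMSO and 100% = forskolin alone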
Gli-Sufu antag – Gli-Sufu pathway antagonists, primary screen, luciferase luminescence, Sufu-KO-LIGHT cells, uHTS | Sufu-KO-LIGHT fibroblasts, Gli luciferase reporter luminescence | inhibition, % at 5 µM | hit rate 0.74% among 340,000 | AID 588413, 2011;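 active = inhibition above about 55%, limit read from the data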;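 note: 0% = DMSO-treated cells and 100% = wells with medium but no cells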
NR2F2 inh – NR2F2 transcriptional activity inhibitors, primary screen, cell-based, luciferase reporter, HEK293T, luminescence. inhibition, % at 8.6 µM. hit rate 0.7% among 370,000. AID 686940, 2013. COUP transcription factor 2 (Homo sapiens), P24468. HEK293T NGFI-A luciferase reporter;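 active = inhibition above a per-plate cutoff, mean inhibition of test wells between control levels plus 3 SD, cut at about 38% in these data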;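 note: cells cotransfected with COUP-TFII expression vector driving the NGFI-A reporter; 0% = median of COUP-TF2 test wells and 100% = reporter-only cells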
Target sequence (P24468 whole entry, looked up): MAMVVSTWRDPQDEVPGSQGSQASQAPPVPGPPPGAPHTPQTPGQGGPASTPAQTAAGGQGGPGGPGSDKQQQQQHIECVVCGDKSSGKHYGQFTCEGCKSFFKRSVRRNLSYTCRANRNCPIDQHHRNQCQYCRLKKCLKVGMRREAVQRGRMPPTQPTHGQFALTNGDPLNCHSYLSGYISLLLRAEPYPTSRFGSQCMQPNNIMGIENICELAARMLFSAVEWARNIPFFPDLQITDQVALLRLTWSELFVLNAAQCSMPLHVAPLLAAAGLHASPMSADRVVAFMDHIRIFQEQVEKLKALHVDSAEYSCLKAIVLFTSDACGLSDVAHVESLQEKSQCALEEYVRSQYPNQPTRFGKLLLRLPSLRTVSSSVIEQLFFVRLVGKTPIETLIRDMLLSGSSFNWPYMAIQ
aDG glyco act – activators of alpha-DG glycosylation, primary screen, uHTS, Pro5-aDG cells, AlphaScreen | alpha-DG glycosylation AlphaScreen (IIH6); 0% Pro5, 100% B10-LARGE cell signal | activation, % at 10 µM | hit rate 0.22% among 360,000 | AID 624168, 2012;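 active = activation of at least 8% versus controls, or a plate z-score of at least 8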;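 note: Pro5 are CHO cells carrying HIG-tagged alpha-DG that lacks glycosylation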
Gal4-VP16 ctr – Gal4-VP16 luciferase reporter inhibitors, counter-screen for COUP-TFII antagonist project, cell-based, luminescence, HEK293 | shares compounds with NR2F2 inh | inhibition, % at 8.5 µM | hit rate 25% among 2,500; in the data active = inhibition above about 13%
COUP-TFII conf – NR2F2 transcriptional activity inhibitors, confirmation, cell-based, luciferase reporter, HEK293, triplicate; shares compounds with NR2F2 inh; HEK293 NGFI-A luciferase reporter, luminescence; inhibition, % at 8.5 µM; hit rate 45% among 2,500;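 active = mean inhibition over three repeats above a set limit taken from the earlier primary screen, cut at about 38% in these data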;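 note: 100% = cells given the luciferase reporter alone without the COUP-TF2 vector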
* hit, by the source's call; ? = inconclusive; / = not tested or not shown; [ ] = dose if it differs, or a comment. A selection: hits, their analogues and other compounds. The true share with any hit is near 2.1%.

SMILES	Env fusion inh	GalR3 antag	Gli-Sufu antag	NR2F2 inh	aDG glyco act	Gal4-VP16 ctr	COUP-TFII conf
COc1ccc(CCc2nnc(CCC(=O)N(C)Cc3ccnc4ccccc34)o2)cc1	30	-5	3	40*	1	-28	17
C[C@H](CO)N1C[C@H](C)[C@@H](CN(C)C)OCCCC[C@H](C)Oc2ccc(NS(C)(=O)=O)cc2C1=O	-6[16.7 µM]	/	/	/	/	/	/
CN(C)CC(=O)Nc1ccc2c(c1)[C@@H]1C[C@@H](CC(=O)N3CCc4ccccc4C3)O[C@H](CO)[C@@H]1O2	-14[16.7 µM]	/	/	/	/	/	/
CCCC#Cc1ccc2c(c1)O[C@@H](CN(C)Cc1ccncc1)[C@H](C)CN([C@@H](C)CO)S2(=O)=O	39[16.7 µM]	/	/	/	/	/	/
CC(C)OC(=O)N(C)C[C@@H]1OCc2ccccc2-c2ccccc2C(=O)N([C@H](C)CO)C[C@H]1C	7[16.7 µM]	/	/	/	/	/	/
COc1ccc(CC(=O)Nc2ccc3c(c2)CCC3)cc1OC	/	-7	8	50*	3	-4	12
Nc1ccc(OC(=O)Nc2ccc(O)cc2)cc1	14	-8	16	44*	0	36*	24
Cc1ccc(S(=O)(=O)NCC[C@@H]2CC[C@H](NS(=O)(=O)c3ccccc3Cl)[C@H](CO)O2)cc1	-7[16.7 µM]	/	/	/	/	/	/
CN(CC(=O)Nc1ccccc1Cl)C(=O)c1cccc(S(=O)(=O)N2CCN(c3ccccc3)CC2)c1	/	-8	46	43*	2	6	19
CCOC(=O)c1ccc(-c2c(-c3ccc(OC)cc3)oc(=O)c3cc(OC)c(OC)cc23)cc1F	8	-5	46	2	0	/	/
Cc1sc(NC(=O)c2ccco2)c(C(c2cccnc2)N2CCC(C)CC2)c1C (configuration not stated)	62*	-4	11	51*	1	2	49*
COc1ccccc1CNc1nc(NCC2CC2)nc2ccsc12	35	-6	/	47*	0	-8	13
Cc1ccc(C(=O)Nc2ccncc2)cc1S(=O)(=O)N1CCCCC1	/	-8	/	47*	0	-3	3
Cc1cc(=O)[nH]c(-c2ccccc2)n1	14	1	6	-11	0	/	/
C[C@@H]1CN([C@@H](C)CO)S(=O)(=O)c2ccc(-c3cccnc3)cc2O[C@H]1CN(C)C(=O)NC1CCCC1	-12[16.7 µM]	/	/	/	/	/	/
COc1ccc(CNCC(O)(c2ccccc2)c2ccc(F)cc2)cc1OC (configuration not stated)	36	-15	17	15	0	/	/
CCN(c1cccc(C(F)(F)F)c1)S(=O)(=O)c1ccc2c(c1)CCN2C(C)=O	/	4	12	47*	0	0	3
CC(C)(C)NC(=O)CSc1nc2ccc(NC(=O)CSc3nnnn3Cc3ccccc3)cc2s1	/	-4	40	67*	5.7*	2	51*
NC(=O)c1cccc(-c2noc(-c3ccccc3F)n2)c1	-203	-3	-238	58*	0	22*	34
O=C(C[C@@H]1C[C@@H]2c3cc(NS(=O)(=O)c4ccc(F)cc4)ccc3O[C@@H]2[C@@H](CO)O1)NCc1ccccc1F	14[16.7 µM]	/	/	/	/	/	/
COC(=O)CSc1nnc(CSc2nc(C)cc(C)n2)n1Cc1ccco1	-36	0	1	6	0	/	/
O=C(CSc1cc(Cl)ccc1Cl)N/N=C/c1ccc[nH]1	/	/	/	56*	/	8	38*
CCC(=NC(C)c1ccccc1)c1c(O)n(C)c(=O)n(C)c1=O (configuration not stated)	60*	-4	40	56*	3	-1	29
COc1ccc(-c2cnc3c(c2)C(=O)N([C@H](C)CO)C[C@H](C)[C@H](CN(C)S(=O)(=O)c2cccc(OC)c2)O3)cc1	23[16.7 µM]	/	/	/	/	/	/
COC(=O)c1ccc(COc2cccc3c2CCN(Cc2cccc(C)c2)C3=O)o1	9	-7	28	38*	2	-4	-1
SMILES	Env fusion inh	GalR3 antag	Gli-Sufu antag	NR2F2 inh	aDG glyco act	Gal4-VP16 ctr	COUP-TFII conf
c1ccc(-c2ccc(CNc3nc(-c4ccccn4)nnc3-c3ccccc3)cc2)cc1	/	/	/	55*	/	-2	18
C=CCc1cccc2cc(C(=O)Nc3ccccc3C(=O)O)c(=O)oc12	1	-10	-16	41*	3	-8	47*
O=C(c1cc(COc2ccc(F)cc2Cl)on1)N1CCC(c2ccncc2)CC1	24	-7	27	39*	7	-10	26
O=C1CCCCC1Sc1nnc(-c2ccc3c(c2)OCO3)o1 (configuration not stated)	68*	-8	-2	64*	0	22*	59*
O=C(N[C@@H]1CC[C@H](CCNC(=O)C2CCOCC2)O[C@H]1CO)c1ccncc1	11[16.7 µM]	/	/	/	/	/	/
C[C@H](CO)N1C[C@H](C)[C@H](CN(C)CC2CC2)Oc2ccc(NC(=O)CCCCCC(=O)Nc3ccccc3N)cc2CC1=O	1[16.7 µM]	/	/	/	/	/	/
O=C(CSc1ccc(-c2ccco2)nn1)NCCc1ccccc1	16	2	-20	2	0	/	/
CCS(=O)(=O)c1ncc(Cl)c(C(=O)Nc2ccc(S(=O)(=O)N3CCC(C)CC3)cc2)n1	65*	-10	21	48*	0	76*	63*
O=C(COc1ccc(Cl)cc1Cl)N/N=C/c1ccc[nH]1	11	-1	-9	-7	-1	/	/
COc1ccc(-c2noc(CCCC(=O)NC3CCCC3)n2)cc1	8	-8	30	54*	1	11	21
Cc1ccc(/C=C2\SC(=S)N(CCCC(=O)Nc3ccccn3)C2=O)cc1	/	-4	47	81*	0	40*	35
COc1ccc(CN2CCN(C(=O)c3ccc(S(=O)(=O)NCc4ccco4)cc3)CC2)cc1	39	-2	-2	45*	0	5	31
Nc1nnc(SCC(=O)NCCNC(=O)CSc2nnc(N)s2)s1	0	-4	3	-11	0	/	/
CCOC(=O)N1CCC(NC(=O)c2ccc3c(c2)N(C)C(=O)/C(=C/c2cccc(OC)c2)S3)CC1	11	1	27	40*	1	12	53*
C[C@H]1CN([C@@H](C)CO)C(=O)Cc2cc(NS(=O)(=O)c3ccc(F)cc3)ccc2O[C@@H]1CN(C)Cc1ccc(C(F)(F)F)cc1	19[16.7 µM]	/	/	/	/	/	/

High-throughput results deposited in PubChem by several laboratories.
